This is an account of results in PubChem BioAssay (NCATS).

The nature of assay [1]: qHTS of pediatric cancer cell lines to identify multiple opportunities for drug repurposing: Primary screen for LAN-5 cells (AID 1347100). Further: potency means the concentration at half of the fitted maximal effect. The essentials: (§1)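 Cells (500-1,000/well) rested 5 h, then received compounds for 48 h; metabolically active cells were measured by CellTiter-Glo luminescence. Final concentrations spanned up to 46 µM (MIPE, 11-point) or 0.59 nM-46 µM (NPC, 8-point) in primary screens, 11-point in follow-ups.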

Assay [2] is described as follows: qHTS of pediatric cancer cell lines to identify multiple opportunities for drug repurposing: Primary screen for BT-12 cells (AID 1347101). Further: nearly all actives have a fitted effect of over 25% in size. Further: potency means the concentration at half of the fitted maximal effect. The essentials: as §1
Assay [3] can be described thus: qHTS of pediatric cancer cell lines to identify multiple opportunities for drug repurposing: Primary screen for Rh18 cells (AID 1347102). Further: nearly all actives have a fitted effect of over 65% in size. Further: potency means the concentration at half of the fitted maximal effect. The method, boiled down:
as §1

A short description of assay [4]: qHTS of pediatric cancer cell lines to identify multiple opportunities for drug repurposing: Primary screen for OHS-50 cells (AID 1347103). Further: nearly all actives have a fitted effect of over 40% in size. Further: potency means the concentration at half of the fitted maximal effect. The method, boiled down:
as §1

Assay [5] can be described thus: qHTS of pediatric cancer cell lines to identify multiple opportunities for drug repurposing: Primary screen for RD cells (AID 1347104). Further: nearly all actives have a fitted effect of over 55% in size. Further: potency means the concentration at half of the fitted maximal effect. The essentials: (§2)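 Cells plated at 500-1,000/well in growth medium, compounds added after 5 h. MIPE tested at 11 points (from 0.78 nM), NPC at 8 points (from 0.59 nM). CellTiter-Glo luminescence after 48 h; concentration-response curves from primary screen.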

The nature of assay [6]: qHTS of pediatric cancer cell lines to identify multiple opportunities for drug repurposing: Primary screen for control Hh wild type fibroblast cells (AID 1347106). Further: nearly all actives have a fitted effect of over 55% in size. Further: potency means the concentration at half of the fitted maximal effect. The method, boiled down:
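Cells (500-1,000/well) in growth media were settled 5 h at 37 degrees C, then given compounds for 48 h. Viability was read as CellTiter-Glo luminescence. Primary runs used MIPE at 11 points (0.78 nM-46 µM) and NPC at 8 points (0.59 nM-46 µM); follow-ups used 11 points.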

Assay [7] in a line: qHTS of pediatric cancer cell lines to identify multiple opportunities for drug repurposing: Primary screen for Rh41 cells (AID 1347108). Further: nearly all actives have a fitted effect of over 70% in size. Further: potency means the concentration at half of the fitted maximal effect. The method, boiled down: as §2
Assay [8] in a line: qHTS of pediatric cancer cell lines to identify multiple opportunities for drug repurposing: Primary screen for MG 63 (6-TG R) cells (AID 1347105). Further: nearly all actives have a fitted effect of over 50% in size. Further: potency means the concentration at half of the fitted maximal effect. The method, boiled down: as §2
The nature of assay [9]: qHTS of pediatric cancer cell lines to identify multiple opportunities for drug repurposing: Primary screen for Rh30 cells (AID 1347107). Further: nearly all actives have a fitted effect of over 75% in size. Further: potency means the concentration at half of the fitted maximal effect. The essentials: as §1
Assay [10] in a line: qHTS of pediatric cancer cell lines to identify multiple opportunities for drug repurposing: Confirmatory screen for NB1643 cells (AID 1347109). Further: nearly all actives have a fitted effect of over 45% in size. Further: potency means the concentration at half of the fitted maximal effect. The essentials: as §1
Assay [11] can be described thus: qHTS of pediatric cancer cell lines to identify multiple opportunities for drug repurposing: Confirmatory screen for LAN-5 cells (AID 1347113). Further: nearly all actives have a fitted effect of over 65% in size. Further: potency means the concentration at half of the fitted maximal effect. The method, boiled down: as §1
The nature of assay [12]: qHTS of pediatric cancer cell lines to identify multiple opportunities for drug repurposing: Confirmatory screen for DAOY cells (AID 1347114). Further: nearly all actives have a fitted effect of over 65% in size. Further: potency means the concentration at half of the fitted maximal effect. The essentials:
(§3)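 Viability measured as metabolically active cells via CellTiter-Glo luminescence following 48 hours of compound exposure, 11-point dilutions in confirmatory testing. 500-1,000 cells/well plated 5 hours before dosing; controls were DMSO and 2.3 µM bortezomib.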

Assay [13] can be described thus: qHTS of pediatric cancer cell lines to identify multiple opportunities for drug repurposing: Confirmatory screen for NB-EBc1 cells (AID 1347115).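 Further: cells exposed to compound for 48 h before the viability read; nearly all actives have a fitted effect of over 45% in size.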 The essentials:
as §1

The nature of assay [14]: qHTS of pediatric cancer cell lines to identify multiple opportunities for drug repurposing: Confirmatory screen for SJ-GBM2 cells (AID 1347116). Further: nearly all actives have a fitted effect of over 60% in size. Further: potency means the concentration at half of the fitted maximal effect. The essentials:
as §3

Assay [15] in a line: qHTS of pediatric cancer cell lines to identify multiple opportunities for drug repurposing: Confirmatory screen for TC32 cells (AID 1347118).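 Further: cells exposed to compound for 48 h before the read; nearly all actives have a fitted effect of over 65% in size.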 Further: potency means the concentration at half of the fitted maximal effect. The essentials:
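qHTS, TC32, 48 h drug treatment, CellTiter-Glo luminescence as a proxy for metabolically active cells; primary top concentration 46 µM (MIPE 11-pt, NPC 8-pt); confirmatory 11-pt.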

Assay [16] in a line: qHTS of pediatric cancer cell lines to identify multiple opportunities for drug repurposing: Confirmatory screen for MG 63 (6-TG R) cells (AID 1347119). Further: nearly all actives have a fitted effect of over 55% in size. Further: potency means the concentration at half of the fitted maximal effect. The method, boiled down:
as §1

A short description of assay [17]: qHTS of pediatric cancer cell lines to identify multiple opportunities for drug repurposing: Confirmatory screen for control Hh wild type fibroblast cells (AID 1347121). Further: nearly all actives have a fitted effect of over 70% in size. Further: potency means the concentration at half of the fitted maximal effect. The essentials: as §1
The nature of assay [18]: qHTS of pediatric cancer cell lines to identify multiple opportunities for drug repurposing: Confirmatory screen for Rh41 cells (AID 1347123).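 Further: 48 h compound exposure; nearly all actives have a fitted effect of over 60% in size.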 Further: potency means the concentration at half of the fitted maximal effect. The essentials:
as §1

Assay [19] can be described thus: qHTS of pediatric cancer cell lines to identify multiple opportunities for drug repurposing: Confirmatory screen for A673 cells (AID 1347110). Further: potency means the concentration at half of the fitted maximal effect. The essentials: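 Concentration-response curves came straight from titrations: 11 points (0.78 nM to 46 µM) for MIPE and several concentrations (0.59 nM to 46 µM) for NPC in primary, 11 points in follow-up. Readout: ATP luminescence at 48 h.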

Assay [20] in a line: qHTS of pediatric cancer cell lines to identify multiple opportunities for drug repurposing: Confirmatory screen for BT-37 cells (AID 1347117). Further: nearly all actives have a fitted effect of over 55% in size. Further: potency means the concentration at half of the fitted maximal effect. The essentials:
as §1

The structures appear in SMILES notation. Inconclusive results are not listed. Active and inactive are the calls of the source. The call rests on the fitted dose curve; in most records, active means well fitted curve in the direction sought with a large enough effect; inconclusive means small, poorly fitted or top-dose-only effect, or another doubt; inactive means no such curve, though single readings can be large; an effect the other way counts as inactive or inconclusive.

`CCOC(=O)n1ccn(C)c1=S`: the Potency result in assay [1], in assay [2], in assay [3], in assay [4], in assay [5] and in [6] was “inactive” throughout. Moreover, in [7], the Potency entry was “inactive”.
Turning to `CC(=O)Oc1ccc(C(c2ccc(OC(C)=O)cc2)c2ccccn2)cc1`, the Potency entry in assay [1], in [2], in assay [3], in assay [5], in assay [6] and in [9] was “inactive” throughout. Moreover, the Potency result in assay [10], in [11], in assay [12], in assay [13], in assay [14] and in assay [17] was “inactive” throughout. In addition, in [18], the Potency entry is “inactive”. The Potency in assay [8] is 0.211 µM (active); in [15] it was 6.57 µM (active); in assay [16] it was 1.17 µM (active).
For `C[n+]1c2cc(N)ccc2cc2ccc(N)cc21` (tested in a mixture with another compound), the Potency in [1] is 5.96 µM (active); in assay [2] it was 3.89 µM (active); in assay [3] it was 8.41 µM (active); in assay [4], 17.4 µM (active); in assay [5] it was 15 µM (active); in assay [10], 3.29 µM (active). For the same compound, the Potency in assay [19] was 5.22 µM (active); in [11], 3.29 µM (active); in assay [12] it was 6.57 µM (active); in assay [14], 13.1 µM (active); in assay [20], 0.827 µM (active); in [15], 5.85 µM (active). Further, the Potency in assay [16] is 14.7 µM (active); in [17], 7.37 µM (active); in assay [18], 5.22 µM (active).
Take `C[C@@H]1C[C@H]2[C@@H]3C[C@H](F)C4=CC(=O)C(Cl)=C[C@]4(C)[C@@]3(F)[C@@H](O)C[C@]2(C)[C@@]1(O)C(=O)CO`: the Potency result in [1], in [2], in [3], in [4], in [5] and in assay [8] was “inactive” in each case. The Potency entry in [6], in [7], in assay [19], in assay [12] and in assay [18] was “inactive” each time.
As for `COc1cc2c(cc1OC)[C@@H]1CC(=O)[C@@H](CC(C)C)CN1CC2`, the Potency result in assay [1], in [2], in assay [3], in assay [5], in assay [8] and in assay [6] was “inactive” in each case. Also, the Potency entry in [9] and in assay [7] was “inactive” throughout.
As to `C[C@@H]1C[C@H]2[C@@H]3CCC4=CC(=O)C=C[C@]4(C)[C@@]3(F)[C@@H](O)C[C@]2(C)[C@H]1C(=O)CO`, the Potency result in assay [1], in [2], in [3], in assay [5], in assay [8] and in assay [6] was “inactive” throughout. The Potency result in [9], in [7], in assay [10], in [19], in [11] and in assay [12] was “inactive” throughout. The Potency entry in [13], in assay [14], in [20], in [15] and in assay [17] was “inactive” in each case.
With `CN(C)C(=S)SC(=S)N(C)C`, the Potency in [1] is 1.33 µM (active); in [2], 1.23 µM (active); in assay [3] it was 1.88 µM (active); in assay [4], 8.71 µM (active); in assay [5] it was 0.944 µM (active); in assay [8] it was 4.22 µM (active). In addition, the Potency in [6] was 1.19 µM (active); in assay [10] it was 9.27 µM (active); in assay [19], 2.61 µM (active); in assay [11], 3.69 µM (active); in assay [20], 3.69 µM (active); in assay [15], 3.69 µM (active). For the same compound, the Potency in [18] was 1.31 µM (active). For the same compound, the Potency entry in assay [12], in assay [14] and in assay [17] was “inactive” throughout.
Take `CN1CCN(C(c2ccccc2)c2ccccc2)CC1`: the Potency entry in [1], in assay [2], in assay [3], in assay [5], in [8] and in [6] was “inactive” throughout. For the same compound, in assay [9], the Potency result is “inactive”.
Consider `CCCCN1CCCC1C(=O)Nc1c(C)cc(C)cc1C` (configuration not stated), for which the Potency entry in assay [1], in assay [2], in assay [3], in assay [5], in assay [8] and in [6] was “inactive” throughout. In assay [7], the Potency entry was “inactive”.
For the compound `CNCC[C@@H](Oc1ccccc1C)c1ccccc1`, the Potency entry in assay [1], in [2], in assay [3], in [5], in [8] and in [6] was “inactive” each time. In addition, the Potency entry in assay [7] was “inactive”.
On to `CCCCCCC[N+](CC)(CC)CCCCc1ccc(Cl)cc1`, for which the Potency in assay [1] was 2.99 µM (active); in assay [2], 7.77 µM (active); in assay [3], 11.9 µM (active); in assay [4], 3.89 µM (active); in assay [5] it was 13.3 µM (active); in [7], 15 µM (active). For the same compound, the Potency was 14.7 µM (active) in assay [10]; 3.69 µM (active) in assay [19]; 8.27 µM (active) in [11]; 5.22 µM (active) in assay [20]; 13.1 µM (active) in [16]; 9.27 µM (active) in assay [17]. The Potency result in assay [6] and in [12] was “inactive” throughout.
Regarding `CCCCCCCCCCCCCCCC[N+](C)(C)CCN(Cc1ccc(OC)cc1)c1ncccn1`, the Potency in assay [1] was 23.7 µM (active); in assay [2] it was 7.77 µM (active); in [3], 13.3 µM (active); in assay [4] it was 6.92 µM (active); in assay [9], 16.8 µM (active); in [7] it was 16.8 µM (active).
Turning to `CC1(C)O[C@@H]2C[C@H]3[C@@H]4C[C@H](F)C5=CC(=O)CC[C@]5(C)[C@H]4[C@@H](O)C[C@]3(C)[C@]2(C(=O)CO)O1`, the Potency result in assay [1], in [2], in [3], in [4], in [5] and in assay [8] was “inactive” throughout. Moreover, the Potency entry in [6], in assay [7], in [10], in assay [19], in assay [11] and in [12] was “inactive” each time. In addition, the Potency result in assay [13], in assay [14], in assay [20], in [16], in [17] and in assay [18] was “inactive” throughout.
For `C#C[C@]1(O)CC[C@H]2[C@@H]3CCC4=CC(=O)CC[C@@H]4[C@H]3CC[C@@]21C`, the Potency result in [1], in [2], in [3], in assay [4], in assay [5] and in assay [6] was “inactive” in each case. For the same compound, the Potency entry in assay [9] and in [7] was “inactive” throughout.
Turning to `C[C@]12CC[C@@H]3c4ccc(O)cc4CC[C@H]3[C@@H]1C[C@@H](O)[C@@H]2O`, the Potency entry in assay [1], in assay [2], in [3], in assay [5], in [8] and in assay [6] was “inactive” throughout.
Regarding `CO/N=C1\CN(c2nc3c(cc2F)c(=O)c(C(=O)O)cn3C2CC2)CC1CN` (configuration not stated), the Potency entry in assay [1], in [3], in assay [4], in assay [5], in assay [8] and in [6] was “inactive” each time. In addition, the Potency entry in assay [9] is “inactive”.
Consider `N[C@@H](CCC(=O)N[C@@H](CS)C(=O)NCC(=O)O)C(=O)O`, for which the Potency result in [1], in assay [2], in [4], in assay [5], in assay [8] and in assay [6] was “inactive” throughout. In addition, the Potency entry in assay [7] is “inactive”.
Regarding `Oc1ccc(Cl)c2cccnc12`, the Potency in [1] is 21.1 µM (active); in assay [2] it was 5.5 µM (active); in [6] it was 16.8 µM (active). The Potency entry in [8] and in [9] was “inactive” throughout.
On to `CC(C)(CO)[C@@H](O)C(=O)NCCCO`, for which the Potency result in assay [1], in [2], in assay [4], in assay [5], in [8] and in [6] was “inactive” throughout. In addition, the Potency result in assay [7] was “inactive”.
For the compound `CN=C(NC#N)Nc1ccc(C2=NNC(=O)CC2C)cc1` (configuration not stated), the Potency entry in assay [1], in assay [2], in assay [4], in [5], in [8] and in assay [6] was “inactive” in each case. The Potency entry in assay [9] and in assay [7] was “inactive” throughout.
